Most compounds without a hit are left out; they make up all but 5.1% or so of the library.
S1P3 antag = S1P3 (human) receptor antagonism | CHO S1P3 NFAT-BLA reporter, FRET fluorescence, antagonist mode | inhibition, % at 4.98 µM | hit rate 0.27% among 170,000;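 active = inhibition above the plate cutoff, the mean inhibition of test wells on that plate plus 3 SD, cut at about 28% in these data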;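 note: cells challenged with S1P at its EC80 of 0.8 µM; blue over green emission ratio from cleaved BLA substrate after 4 h stimulation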
S1P4 agonist = human S1P4 receptor agonism; S1P4-expressing cell line, agonist reporter assay; hit rate 0.35% among 220,000; activation, % at 4.98 µM; AID 1509; in the data active = activation above about 11%
Target sequence (O95977 whole entry, looked up): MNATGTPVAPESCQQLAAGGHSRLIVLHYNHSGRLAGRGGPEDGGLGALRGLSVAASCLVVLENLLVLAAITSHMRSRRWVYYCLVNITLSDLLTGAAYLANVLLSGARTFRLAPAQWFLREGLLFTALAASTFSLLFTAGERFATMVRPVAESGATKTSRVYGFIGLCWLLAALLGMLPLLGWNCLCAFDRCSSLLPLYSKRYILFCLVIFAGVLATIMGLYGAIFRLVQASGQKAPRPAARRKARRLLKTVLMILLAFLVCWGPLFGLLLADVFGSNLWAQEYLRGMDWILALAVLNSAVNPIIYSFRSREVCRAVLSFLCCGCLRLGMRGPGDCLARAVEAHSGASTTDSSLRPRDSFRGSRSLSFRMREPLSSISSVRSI
RAM inhibit = yeast RAM network inhibition; S. cerevisiae dse1pr::URA3 reporter, 5-FOA growth OD615, 2 d; analog-sensitive cbk1-as2 kinase mutant strain; inhibition, % at 50 µM; hit rate 1.8% among 190,000; AID 868;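 active = inhibition above a set limit, 3 SD over mean compound inhibition, cut at about 8.4% in these data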;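 note: inhibition rescues growth on 5-FOA so higher OD means more RAM inhibition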
KCC2 mod = KCC2 (human) Cl- transport modulation. AID 1456. hit rate 2.2% among 190,000. B-score of Tl+ flux slope (higher = more flux/activation; lower = inhibition) at 10 µM. KCC2 cells, thallium flux FluoZin-2 fluorescence;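 active = thallium flux slope and its plate-corrected score both differing from the plate sample mean at a set confidence after two filtering rounds, in either direction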;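 note: slope of fluorescence scaled to starting intensity during 10 to 20 s after thallium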
S1P4 antag = human S1P4 receptor antagonism | O95977 | S1P4-expressing cells, antagonist mode, reporter read-out | inhibition, % at 4.98 µM | hit rate 0.26% among 220,000 | AID 1510; in the data active = inhibition above about 29%
ROMK mod = human ROMK K+ channel modulation, primary screen; B-score at 10 µM; AID 1918; P48048; hit rate 2% among 130,000; Tet-inducible ROMK, thallium flux fluorescence; actives lie on both sides;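 active = signal ratio slope over the read window, or its plate-corrected B-score, at least 3 SD from the plate mean, either direction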;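 note: B-score of the F/F0 ratio slope over 7 to 12 s after thallium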
Target sequence (P48048 whole entry, looked up): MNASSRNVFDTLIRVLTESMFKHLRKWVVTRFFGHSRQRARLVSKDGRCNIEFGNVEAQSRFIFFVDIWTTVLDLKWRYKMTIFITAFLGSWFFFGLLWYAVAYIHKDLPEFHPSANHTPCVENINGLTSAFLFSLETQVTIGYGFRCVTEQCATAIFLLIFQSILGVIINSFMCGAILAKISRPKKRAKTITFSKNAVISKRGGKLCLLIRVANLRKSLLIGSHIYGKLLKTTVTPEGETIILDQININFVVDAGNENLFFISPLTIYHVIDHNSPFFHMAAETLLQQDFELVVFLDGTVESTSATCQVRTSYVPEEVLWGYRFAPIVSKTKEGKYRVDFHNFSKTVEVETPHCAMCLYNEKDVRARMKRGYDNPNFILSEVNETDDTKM
KCC2 secondary = confirmation of human KCC2 transport modulators | shares compounds with KCC2 mod | normalised thallium flux (F/F0 slope) at 10 µM | HEK293-KCC2, thallium flux, FluoZin2 fluorescence; hits give high values | hit rate 15% among 3,700 | AID 1713;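 active = thallium flux slope above the same plate's solvent-only control mean plus 3 SD; inconclusive = the two replicate wells disagree; inactive = no significant difference from solvent-only control wells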
KCC2 bumet counter = bumetanide-insensitive thallium flux in KCC2 cells with ouabain, counter-screen | shares compounds with KCC2 mod | HEK293-KCC2 + bumetanide/ouabain, thallium flux FluoZin2; hits give high values | normalized thallium flux at 10 µM | hit rate 49% among 3,700 | AID 1714;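 active = thallium entry rate above the same plate's blocked-transporter control wells by more than 3 SD; inconclusive = the two repeat wells disagree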;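 note: raw slope of fluorescence over initial fluorescence between 10 and 20 s after thallium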
KCC2 sec2 = KCC2 (human) modulation, second secondary assay. shares compounds with KCC2 mod. HEK293-KCC2, thallium flux FluoZin2 fluorescence; actives lie on both sides; F/F0 rise rate, 10–20 s post-thallium. normalized thallium flux at 10 µM. hit rate 23% among 3,700. AID 1715;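 active = thallium flux slope more than 3 SD above or below the plate's solvent-only control mean, mostly below; inconclusive = the two repeat wells disagreed; inactive = no significant shift from solvent-only controls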
HEK293 Tl flux = parental HEK flux effect, counter-screen | AID 1716 | hit rate 46% among 3,700 | HEK293 parental cells, thallium flux FluoZin2, ouabain; baseline-ratio fluorescence slope, 10–20 s after thallium | thallium flux rate (normalised fluorescence) at 10 µM | shares compounds with KCC2 mod;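 active = thallium flux rate significantly above the same plate's solvent-only control wells, beyond their mean plus 3 SD; inconclusive = the two replicate wells gave conflicting results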
KCC2 retest ouab = KCC2 (human) modulation, ouabain retest. shares compounds with KCC2 mod. HEK293-KCC2, thallium flux FluoZin2 fluorescence; bidirectional: low = inhibitor, high = activator. raw Tl+ flux slope (below DMSO = inhibition, above = activation) at 10 µM. hit rate 48% among 3,700. AID 1717;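 active = thallium flux slope beyond 3 SD from same-plate DMSO control mean in most replicates, usually higher, sometimes lower; inconclusive = repeat tests gave conflicting results; inactive = no significant difference from controls in most replicates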;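 note: slope of initial-normalized fluorescence between seconds 10 and 20 after thallium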
HEK counter2 = parental HEK flux effect, counter-screen 2; HEK293 parental, thallium flux FluoZin-2 fluorescence slope; shares compounds with KCC2 mod; thallium flux slope at 10 µM; hit rate 33% among 3,700;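 active = thallium flux slope above the same plate's solvent-control mean plus 3 SD in both duplicate wells; inconclusive = duplicate wells that disagreed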;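 note: run without ouabain in cells lacking the KCC2 cotransporter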
Of the large screens only hits and unclear results are named; the others gave an inactive call (follow-up assays come after a bar, where shown).

CCCOc1cccc(-c2cc(C(=O)NN)c3ccccc3n2)c1	KCC2 mod 22 | KCC2 secondary inactive | KCC2 bumet counter inactive | KCC2 sec2 inactive | HEK293 Tl flux inactive | KCC2 retest ouab inactive | HEK counter2 inactive
CC(C)NC(=O)c1cc2ccccc2o1	none (no result: S1P3 antag)
CCOC(=O)Cn1nnnc1C(C(C)C)N(Cc1cccs1)Cc1cc2cc(C)ccc2[nH]c1=O (stereo unspecified)	none (no result: S1P3 antag, KCC2 mod) | KCC2 secondary inactive | KCC2 bumet counter inactive | KCC2 sec2 inactive | HEK293 Tl flux inactive | KCC2 retest ouab inactive | HEK counter2 inactive
Cn1c(C(=O)N2CCCC(C(=O)c3ccc(C(F)(F)F)cc3)C2)cc(=O)n(C)c1=O (stereo unspecified)	none
C=C1CCN([C@@H](C)C(=O)NCc2ccc(Cl)cc2)S(=O)(=O)c2ccccc21	none (no result: S1P3 antag, S1P4 agonist, RAM inhibit, S1P4 antag, ROMK mod)
Cc1ccc(-c2ccc(CCC(=O)O)n2NC(N)=S)cc1	none (no result: ROMK mod)
Fc1ccc(CSc2nnc(-c3cnccn3)n2Cc2ccco2)cc1	none (no result: ROMK mod)
O=C(CCC(=O)OCC(F)(F)C(F)F)Nc1ccc(Cl)cc1	KCC2 mod 8.3 (no result: ROMK mod) | KCC2 secondary inactive | KCC2 bumet counter inactive | KCC2 sec2 inconclusive | HEK293 Tl flux inactive | KCC2 retest ouab inactive | HEK counter2 inactive
CCOc1ccccc1NC(=O)CSc1nnnn1Cc1ccccc1	KCC2 mod -2.6 | KCC2 secondary inactive | KCC2 bumet counter inactive | KCC2 sec2 inactive | HEK293 Tl flux inactive | KCC2 retest ouab inconclusive | HEK counter2 inactive
Cc1cc(CNC(=S)Nc2cccc(Cl)c2Cl)nn1C	none
O=C(CSc1nc2cc(Cl)ccc2c(=O)n1Cc1ccco1)Nc1ccc(S(=O)(=O)N2CCOCC2)cc1	RAM inhibit 9.1, KCC2 mod 4.36 | KCC2 secondary inactive | KCC2 bumet counter 0.0141 | KCC2 sec2 inactive | HEK293 Tl flux 0.0185 | KCC2 retest ouab inconclusive | HEK counter2 0.0152
O=C1CC[C@@H](CN(Cc2ccccn2)Cc2nc(-c3ccc(C(F)(F)F)cc3)no2)N1	none (no result: ROMK mod)
O=C(COC(=O)CNS(=O)(=O)c1c(Cl)cccc1Cl)Nc1ccccc1Sc1ccccc1	none
C/C(=N\NC(=S)NCc1ccccc1)c1ccccc1	KCC2 mod 7.8 | KCC2 secondary inactive | KCC2 bumet counter 0.043 | KCC2 sec2 inactive | HEK293 Tl flux 0.015 | KCC2 retest ouab 0.07 | HEK counter2 inactive
COc1ccc(N(CC(=O)N2CCC(Cc3ccccc3)CC2)S(C)(=O)=O)cc1	KCC2 mod -5 | KCC2 secondary inactive | KCC2 bumet counter inactive | KCC2 sec2 inconclusive | HEK293 Tl flux 0.0061 | KCC2 retest ouab 0.015 | HEK counter2 inactive
C=CC[N+](C)(C)C/C(Cl)=C(\Cl)c1ccccc1	none (no result: S1P3 antag)
CC1=C(C)CS(=O)N(c2ccc(S(N)(=O)=O)cc2)C1 (stereo unspecified)	none (no result: S1P3 antag, ROMK mod)
COc1ccc(-c2nnc3n(CCc4ccccc4)c(=O)c4ccccc4n23)cc1OC	KCC2 mod 4.4 (no result: ROMK mod) | KCC2 secondary inactive | KCC2 bumet counter 0.017 | KCC2 sec2 inactive | HEK293 Tl flux 0.0097 | KCC2 retest ouab inconclusive | HEK counter2 inconclusive
Fc1ccc(COc2ccc3ccccc3c2CNc2nn[nH]n2)cc1	KCC2 mod -4.6 | KCC2 secondary inactive | KCC2 bumet counter inactive | KCC2 sec2 0.021 | HEK293 Tl flux inconclusive | KCC2 retest ouab 0.0092 | HEK counter2 inconclusive
Cc1ccc(/C=N/n2cc(-c3ccccc3)[nH]c2=S)s1	KCC2 mod 32.6 | KCC2 secondary 0.0236 | KCC2 bumet counter 0.0681 | KCC2 sec2 inactive | HEK293 Tl flux 0.0559 | KCC2 retest ouab 0.0578 | HEK counter2 0.0191
Cc1cccc(N2CCN(C(=O)CCCn3c(=S)[nH]c4cc5c(cc4c3=O)OCO5)CC2)c1C	none (no result: S1P3 antag, KCC2 mod) | KCC2 secondary inactive | KCC2 bumet counter 0.012 | KCC2 sec2 inactive | HEK293 Tl flux inconclusive | KCC2 retest ouab inconclusive | HEK counter2 inconclusive
CC(NC(=S)Nc1ccc(Cl)cc1)C(c1ccccc1)N1CCOCC1 (stereo unspecified)	none
O=C(C(=O)N1CCN(c2cccc(Cl)c2)CC1)c1c[nH]c2ccccc12	none
Cc1occc1-c1nnc(-c2cc([N+](=O)[O-])cc([N+](=O)[O-])c2)o1	none
CCC(CO)NCc1cc(OC)c(OCC(=O)NCCc2ccccc2)cc1Br (stereo unspecified)	none
O=c1cc(/N=C/c2coc3cc(Br)ccc3c2=O)[nH]c(=S)[nH]1	KCC2 mod 9.5 (no result: RAM inhibit, ROMK mod) | KCC2 secondary 0.014 | KCC2 bumet counter 0.045 | KCC2 sec2 inactive | HEK293 Tl flux 0.0089 | KCC2 retest ouab inactive | HEK counter2 inactive
O=C(CSc1nnc(-c2ccc3c(c2)OCO3)o1)Nc1ncc(C(F)(F)F)cc1Cl	KCC2 mod 27 | KCC2 secondary 0.016 | KCC2 bumet counter 0.042 | KCC2 sec2 inactive | HEK293 Tl flux inconclusive | KCC2 retest ouab 0.045 | HEK counter2 inconclusive
CC(=O)C1=C(C)Nc2ncnn2C1c1cccc(OCc2ccccc2)c1 (stereo unspecified)	KCC2 mod -3.44 (no result: ROMK mod) | KCC2 secondary inactive | KCC2 bumet counter inactive | KCC2 sec2 inactive | HEK293 Tl flux inactive | KCC2 retest ouab 0.0181 | HEK counter2 inactive
COc1cccc(-c2cc(C(=O)N3CCc4ccccc4C3)no2)c1	KCC2 mod 3.37 (no result: ROMK mod) | KCC2 secondary inactive | KCC2 bumet counter inactive | KCC2 sec2 inactive | HEK293 Tl flux inactive | KCC2 retest ouab inactive | HEK counter2 inactive
CC1CCN(CCn2c(=S)[nH]c3ncccc3c2=O)CC1	none (no result: RAM inhibit, KCC2 mod, ROMK mod)
O=C(c1ccc(COc2ccccc2Cl)o1)N1CCCC1	none (no result: S1P3 antag)
Cc1ccc([N+](=O)[O-])cc1NC(=O)Nc1cccc(F)c1	none (no result: RAM inhibit, ROMK mod)
